Only some compounds are listed: those with a hit (about 3.5% of all), similar ones and a draw of the others.
GPR151 activ = activates the human receptor GPR151; PathHunter beta-arrestin GPR151 cells, luminescence; activation, % at 11.2 µM; 650,000 tested, 1% active; in the data active means activation above about 4.9%;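 further: 0% = median of compound wells and 100% = cells with positive control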
Target sequence (Q8TDV0 whole entry, looked up): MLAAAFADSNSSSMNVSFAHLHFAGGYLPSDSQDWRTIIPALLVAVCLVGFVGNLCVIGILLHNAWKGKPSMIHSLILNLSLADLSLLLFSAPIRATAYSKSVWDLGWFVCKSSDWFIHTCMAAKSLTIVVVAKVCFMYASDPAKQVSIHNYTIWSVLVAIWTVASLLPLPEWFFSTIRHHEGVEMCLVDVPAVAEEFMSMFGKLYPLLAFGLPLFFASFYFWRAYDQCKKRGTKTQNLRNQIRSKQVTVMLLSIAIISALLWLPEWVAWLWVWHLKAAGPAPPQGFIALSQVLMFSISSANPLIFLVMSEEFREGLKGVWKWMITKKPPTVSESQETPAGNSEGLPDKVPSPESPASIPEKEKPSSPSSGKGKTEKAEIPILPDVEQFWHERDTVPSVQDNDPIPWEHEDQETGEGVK
MITF inh = inhibitors of human MITF; O75030; AlphaScreen MITF homodimerization, bead proximity signal; inhibition, % at 2.6 µM; 650,000 tested, 0.91% active; AID 1259374; in the data active means inhibition above about 50%;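 further: 0% = vehicle wells with protein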
FBW7 act = human FBW7 E3 ligase activation, primary screen; AlphaScreen FBW7–phospho-cyclin E peptide binding, activator screen; Q969H0; 650,000 tested, 0.13% active; normalized activity (activation), % at 26.1 µM; in the data active means normalized activity above about 1.9%;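 further: purified mutant Fbw7 with reduced substrate affinity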
TEAD-YAP inh = TEAD-YAP interaction inhibition. HEK-TIYL cells, TEAD-Gal4/YAP UAS-luciferase luminescence. inhibition, % at 9.12 µM. 640,000 tested, 1.4% active; in the data active means inhibition above about 32%;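 further: 0% = median of test compound wells and 100% = reference inhibitor wells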
* marks the source's active call; other numbers are inactive results.

SMILES	GPR151 activ	MITF inh	FBW7 act	TEAD-YAP inh
Cc1ccc(NC(=O)c2cc(F)ccc2[N+](=O)[O-])cc1	-0.5	0.2	-0.1	51.8*
CC(C)Oc1ccc(Br)cc1C(=O)N/N=C/c1ccc(O)cc1	0.2	-3.1	-0.1	2.9
Cc1[nH]c2c(NS(=O)(=O)c3ccc4oc(=O)ccc4c3)cccc2c1C	0.1	3.0	-0.2	-3.8
CC1=C(C(=O)OCc2ccccc2)C(c2cn(-c3ccccc3)nc2-c2ccc(C)cc2)C(C(=O)OCc2ccccc2)=C(C)N1	1.2	12.1	0.0	-8.9
CCN(CC)c1ccc(/C=N/NC(=O)c2cc(C)oc2C)c(O)c1	-4.1	9.8	-1.1	53.4*
Cc1cc(C(F)(F)F)c(C#N)c(SCc2nnc(-c3ccccc3)o2)n1	-1.5	-0.3	-0.2	41.1*
COC(=O)CSC1=C(C#N)C(c2cccc(F)c2)CC(=O)N1 (configuration not stated)	0.9	20.0	0.1	45.9*
Cc1ccccc1NC(=O)/C(=C\c1ccc([N+](=O)[O-])cc1)NC(=O)c1ccccc1Br	1.6	4.6	0.0	-26.2
COc1ccc(NC(=O)c2oc3ccc(S(=O)(=O)N4CCCC4)cc3c2C)cc1	0.5	2.4	0.0	1.9
Cc1cccc(N2CCN(C(=O)c3ccc(S(=O)(=O)c4ccc(F)cc4)c([N+](=O)[O-])c3)C(C)C2)c1 (configuration not stated)	3.4	14.4	-0.1	54.4*
COc1ccc(C)cc1NC(=O)C(C)C1Sc2ccccc2NC1=O (configuration not stated)	-1.2	15.6	-0.2	2.5
O=C(CC(O)(C(F)(F)F)C(F)(F)F)Nc1cccc(C(F)(F)F)c1	1.5	56.2*	1.4	83.9*
O=[N+]([O-])c1ccc(-c2nsc3c(N4CCCC4)ncnc23)cc1	0.6	18.2	-0.1	-25.5
CN(C)c1ccc(/C=C/c2ccc([N+](=O)[O-])cc2)cc1	0.4	10.8	0.3	-6.1
N#Cc1cc(Br)ccc1OCC(=O)N/N=C\c1ccc(Cl)c([N+](=O)[O-])c1	-0.5	-2.3	-0.1	-7.8
COc1ccc(C)cc1S(=O)(=O)NC1CCCCC1C (configuration not stated)	1.7	-4.7	0.0	-6.4
Cc1ccc(-c2nc3ccccc3s2)cc1NC(=O)c1ccc(C(C)(C)C)cc1	0.0	8.9	-0.1	5.8
C/C(=C\c1ccccc1)CN1CCC(C(=O)N2CCCC2)CC1	2.1	37.3	-0.2	12.3
CC(C)(C)NC(=O)c1cccc(NC(=O)c2cccc(O)c2)c1	-1.0	14.2	0.3	34.1*
CCCCC(=O)N1c2ccc(OCC)cc2C(=C2SC(C(=O)OC)=C(C(=O)OC)S2)C(=S)C1(C)C	-0.4	14.4	0.2	-12.6
COc1ccc(Nc2nc(-c3sc(C)nc3C)cs2)cc1	-0.8	15.3	0.1	41.6*
CC1=NN(c2nc(-c3ccccc3)cs2)C(=O)C1C(c1ccccc1)C(C#N)C(N)=O (configuration not stated)	-0.9	23.6	0.7	75.7*
COc1ccc(S(=O)(=O)Nc2ccccc2C(=O)NCc2ccccc2)cc1C	-0.9	11.7	0.7	4.9
CCOC(=O)CS(=O)(=O)c1ccc(C(=O)N2CCC3(CC2)OCCO3)cc1[N+](=O)[O-]	0.2	-1.1	0.0	-23.6
COc1cc(Nc2cc(C)nc(Nc3cccc(N(C)C)c3)n2)cc(OC)c1OC	0.5	-8.3	-0.3	48.0*
SMILES	GPR151 activ	MITF inh	FBW7 act	TEAD-YAP inh
COCCn1c(SCC(=O)Nc2ccc(Cl)cc2)nnc1-c1c[nH]c2ccccc12	-0.2	21.1	0.1	-0.9
c1cnc2ccc(Nc3nc(Nc4ccc(N5CCOCC5)cc4)c4[nH]cnc4n3)cc2c1	0.8	5.8	-0.1	79.7*
COc1ccc(Nc2nc(-c3ccccn3)cs2)cc1	-5.5	10.9	-1.9	43.4*
Cn1c(CNc2nc3ccccc3n2CCN2CCOCC2)nc2ccccc21	-1.0	11.7	0.0	-13.5
CCNc1nc(Nc2cc(OC)c(OC)c(OC)c2)c2ncn(Cc3ccc(C(F)(F)F)cc3)c2n1	1.4	5.2	-0.1	52.2*
O=C(NNC(=O)c1ccccc1Br)c1cccc(Br)c1	0.8	17.1	0.1	-5.4
O=C1OCC2=C1C(c1ccc3c(c1)OCO3)Nc1ccc3ccccc3c12 (configuration not stated)	1.7	-8.5	0.0	53.9*
O=C(CN(C(=O)c1ccccc1C(=O)O)C1CCCCC1)Nc1cccc([N+](=O)[O-])c1	0.6	-10.0	-0.1	3.8
COc1c(C)c2c(c(O)c1C/C=C(\C)CCC(=O)OCCN1CCOCC1)C(=O)OC2	-1.7	-3.7	0.1	47.9*
COc1ccnc(N2CCC(Oc3ccc(-c4ccc(N(C)C)nc4)cc3)CC2)n1	0.8	-0.4	-0.4	60.7*
CNC(=S)N1CCC(NC(=O)C(Cc2ccc(OC)cc2)NC(C)=O)CC1 (configuration not stated)	3.4	4.8	2.4*	-15.5
COc1ccc(C2Nc3ccccc3C(=O)N2c2ccc(C)cc2)cc1 (configuration not stated)	-1.3	9.9	-0.1	-66.0
O=C(O)c1ccc(-n2ccnc2)c([N+](=O)[O-])c1	2.0	4.6	0.2	-3.7
CCOC(=O)c1ccc(N2C(=O)/C(=C\c3ccco3)C(C(=O)OC)=C2C)cc1	-1.1	66.7*	0.4	8.0
COc1ccc(C(=O)Nn2c(SCC(=O)NCC3CCCO3)nc3ccccc3c2=O)cc1 (configuration not stated)	-0.9	-3.8	-0.1	83.8*
CCOc1cc(CN2CCN(Cc3cccc(OC)c3)CC2)ccc1OC	-0.1	24.4	-0.1	-0.3
CC(C)C(=O)N1CC[C@@H]2[C@H](CCCN2C(=O)COc2ccccc2Cl)C1	-0.1	-8.4	0.0	0.0
Cc1ccc(NS(=O)(=O)c2ccc3c(c2)OCCN3C)c(Br)c1	2.3	9.3	0.0	9.3
NC(=O)c1ncccc1Nc1ccnc(Nc2ccc(N3CCOCC3)cc2)c1	-0.3	35.2	-0.2	48.8*
COc1ccc(S(=O)(=O)Nc2cccc3c(C)c(C)[nH]c23)cc1	1.9	9.7	-0.2	44.4*
O=C(c1ccc(CNc2nc(=S)[nH]c3ccccc23)cc1)N1CCN(c2ccccc2F)CC1	-1.6	4.5	-0.1	-3.3
O=c1c(-c2ccc(O)cc2)coc2cc(OC3OC(CO)C(O)C(O)C3O)ccc12 (configuration not stated)	-2.9	-1.6	0.1	53.9*
COc1ccc(C(=O)Nn2c(SCC(=O)NCc3ccccc3)nc3ccccc3c2=O)cc1	0.2	-3.9	0.0	73.8*
COc1cc(Nc2nc(Nc3cc(OC)c(OC)c(OC)c3)c3ncn(Cc4ccc(C(F)(F)F)cc4)c3n2)cc(OC)c1OC	-0.8	-6.2	-0.1	10.0
Cc1cc(C)nc(NS(=O)(=O)c2ccc(NC(=O)CSc3nnc4c5ccccc5n(C)c4n3)cc2)n1	0.9	14.4	0.1	9.4
O=c1c(CN2CCOc3ccc(C(O)c4ccncc4)cc3C2)coc2ccccc12 (configuration not stated)	-0.6	0.8	-0.1	4.4
C/C(=N\NC(=S)NCc1ccccc1)c1ccc(O)cc1O	0.7	24.1	-0.2	-6.0
O=C(O)c1ccc2c(c1)C1C=CCC1C(c1cccc3ccccc13)N2 (configuration not stated)	0.1	23.5	-0.1	49.1*
COc1ccc(CNCCN2CCOCC2)cc1	-0.6	-4.7	-0.1	-5.3
COc1ccc(-c2c(=O)n(OCc3c(F)cccc3F)c3ccccc3[n+]2[O-])cc1OC	-1.1	14.9	0.0	8.2

Assay outcomes: PubChem BioAssay, The Scripps Research Institute Molecular Screening Center
